# Experiments:
# Experiment in all cases: DAPPL (digital affinity profiling via proximity ligation, sequencing); 10 mM Tris-HCl pH 7.5, 50 mM NaCl, 1 mM DTT, 4% glycerol, room temperature, 30 min; GST-TFs on glutathione beads, 16-mer random dsDNA library, 0.1% formaldehyde crosslink after washing; high values mean tight binding
# Settings in all cases: protein: recombinant; tags: N-terminal GST; dsDNA, one strand shown
# ELF4 = ELF4 (Homo sapiens, UniProt Q99607 1-663)
# Summary of the method: (§1)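 In yeast, human transcription factors were expressed with a GST fusion, then pulled down on glutathione beads and given DNA barcodes. Pooled with a tag-only sample, they were exposed to 200 nmole of a 16-mer random double-stranded DNA library (Tris/NaCl/DTT/glycerol buffer, room temperature, 30 min), washed, crosslinked with 0.1% formaldehyde, proximity-ligated using BsaI/T4 ligase for 1 h at 37 °C, PCR-amplified and read on an Illumina NextSeq500. Each hexamer's frequency of reads for a factor, divided by the matching frequency for the tag-only sample, gives the binding signal.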
# ELF3 = target: T1, ELF3 (Homo sapiens, UniProt P78545 1-371)
# T1 sequence: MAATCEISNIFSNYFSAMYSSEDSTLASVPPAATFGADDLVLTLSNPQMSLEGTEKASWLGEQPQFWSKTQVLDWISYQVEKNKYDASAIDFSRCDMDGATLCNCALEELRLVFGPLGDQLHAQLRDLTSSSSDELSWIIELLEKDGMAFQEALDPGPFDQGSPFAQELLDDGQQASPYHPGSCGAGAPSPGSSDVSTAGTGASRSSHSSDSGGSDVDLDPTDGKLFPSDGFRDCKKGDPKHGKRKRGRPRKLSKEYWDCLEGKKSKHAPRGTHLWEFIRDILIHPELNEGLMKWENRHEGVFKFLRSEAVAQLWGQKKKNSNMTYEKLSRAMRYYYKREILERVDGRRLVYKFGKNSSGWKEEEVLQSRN
# Summary of the method: as §1
# CRX = CRX (Homo sapiens, UniProt O43186 1-299)
# CRX, sequence (O43186 whole entry): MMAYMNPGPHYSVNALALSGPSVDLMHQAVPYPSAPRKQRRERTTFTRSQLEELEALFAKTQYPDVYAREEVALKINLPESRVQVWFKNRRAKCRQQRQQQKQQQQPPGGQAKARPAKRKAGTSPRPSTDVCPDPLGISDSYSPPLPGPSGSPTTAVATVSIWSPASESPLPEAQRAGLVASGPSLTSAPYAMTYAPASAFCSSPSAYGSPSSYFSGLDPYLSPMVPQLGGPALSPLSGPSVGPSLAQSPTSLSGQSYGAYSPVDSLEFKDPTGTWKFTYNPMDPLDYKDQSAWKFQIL
# Summary of the method: as §1
# ETV3L = target: T2, ETV3L (Homo sapiens, UniProt Q6ZN32 1-361)
# T2 sequence: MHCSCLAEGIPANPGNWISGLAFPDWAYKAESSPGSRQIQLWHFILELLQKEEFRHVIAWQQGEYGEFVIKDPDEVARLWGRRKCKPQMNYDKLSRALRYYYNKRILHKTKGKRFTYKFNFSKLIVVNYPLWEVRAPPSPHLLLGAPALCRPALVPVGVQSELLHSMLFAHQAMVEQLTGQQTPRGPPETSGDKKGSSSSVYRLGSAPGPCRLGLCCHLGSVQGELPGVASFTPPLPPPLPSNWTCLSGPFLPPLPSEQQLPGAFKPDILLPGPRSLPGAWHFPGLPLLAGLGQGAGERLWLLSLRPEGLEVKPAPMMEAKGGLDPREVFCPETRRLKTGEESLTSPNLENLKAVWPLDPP
# Summary of the method: as §1
# ELK4 = target: T3, ELK4 (Homo sapiens, UniProt P28324-2 1-405)
# T3 sequence: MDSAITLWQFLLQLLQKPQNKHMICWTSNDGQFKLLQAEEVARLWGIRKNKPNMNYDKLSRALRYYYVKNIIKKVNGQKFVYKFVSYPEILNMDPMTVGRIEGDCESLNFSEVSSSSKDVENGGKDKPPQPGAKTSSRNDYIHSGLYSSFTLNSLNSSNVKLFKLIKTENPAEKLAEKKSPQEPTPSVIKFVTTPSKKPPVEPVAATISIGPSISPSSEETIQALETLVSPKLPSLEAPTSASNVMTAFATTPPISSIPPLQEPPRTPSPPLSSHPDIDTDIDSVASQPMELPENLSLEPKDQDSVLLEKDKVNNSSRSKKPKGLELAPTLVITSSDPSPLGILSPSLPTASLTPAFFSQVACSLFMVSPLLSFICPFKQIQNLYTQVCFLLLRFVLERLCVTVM
# Summary of the method: as §1
# ETV1 = ETV1 (Homo sapiens, UniProt P50549 1-477)
# ETV1, sequence (P50549 whole entry): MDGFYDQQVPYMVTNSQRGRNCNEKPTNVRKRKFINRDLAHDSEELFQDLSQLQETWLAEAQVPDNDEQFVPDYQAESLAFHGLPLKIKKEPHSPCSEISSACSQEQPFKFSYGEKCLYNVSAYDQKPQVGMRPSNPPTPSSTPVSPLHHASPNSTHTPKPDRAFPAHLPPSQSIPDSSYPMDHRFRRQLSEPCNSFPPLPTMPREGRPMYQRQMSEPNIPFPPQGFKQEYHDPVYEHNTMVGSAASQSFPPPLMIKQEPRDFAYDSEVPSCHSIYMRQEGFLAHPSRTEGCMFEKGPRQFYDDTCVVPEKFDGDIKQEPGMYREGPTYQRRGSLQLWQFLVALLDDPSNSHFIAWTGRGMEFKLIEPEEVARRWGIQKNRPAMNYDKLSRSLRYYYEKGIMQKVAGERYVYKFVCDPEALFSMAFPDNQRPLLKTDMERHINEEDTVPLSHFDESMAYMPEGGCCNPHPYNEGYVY
# Summary of the method: as §1
# EHF = target: T4, EHF (Homo sapiens, UniProt Q9NZC4 1-300)
# T4 sequence: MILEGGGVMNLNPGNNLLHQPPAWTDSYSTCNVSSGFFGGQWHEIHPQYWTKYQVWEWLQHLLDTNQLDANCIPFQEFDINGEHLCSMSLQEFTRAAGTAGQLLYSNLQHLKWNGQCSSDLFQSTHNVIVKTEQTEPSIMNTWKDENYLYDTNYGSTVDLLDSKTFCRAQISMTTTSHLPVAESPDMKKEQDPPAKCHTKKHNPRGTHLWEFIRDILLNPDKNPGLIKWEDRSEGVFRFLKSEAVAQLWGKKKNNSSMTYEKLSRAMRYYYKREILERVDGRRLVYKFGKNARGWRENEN
# Summary of the method: as §1
# ETV2 = target: T5, ETV2 (Homo sapiens, UniProt O00321 1-342)
# T5 sequence: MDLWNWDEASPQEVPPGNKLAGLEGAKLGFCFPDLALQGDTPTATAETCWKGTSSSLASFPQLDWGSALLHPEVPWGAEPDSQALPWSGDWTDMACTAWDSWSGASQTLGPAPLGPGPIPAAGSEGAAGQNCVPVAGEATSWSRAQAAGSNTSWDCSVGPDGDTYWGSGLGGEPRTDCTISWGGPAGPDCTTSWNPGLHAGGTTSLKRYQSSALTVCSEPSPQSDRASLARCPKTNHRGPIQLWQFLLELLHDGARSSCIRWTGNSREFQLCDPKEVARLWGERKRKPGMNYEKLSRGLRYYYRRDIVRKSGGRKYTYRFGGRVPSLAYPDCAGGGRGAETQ
# Summary of the method: as §1
# ETV7 = target: T6, ETV7 (Homo sapiens, UniProt Q9Y603 1-341)
# T6 sequence: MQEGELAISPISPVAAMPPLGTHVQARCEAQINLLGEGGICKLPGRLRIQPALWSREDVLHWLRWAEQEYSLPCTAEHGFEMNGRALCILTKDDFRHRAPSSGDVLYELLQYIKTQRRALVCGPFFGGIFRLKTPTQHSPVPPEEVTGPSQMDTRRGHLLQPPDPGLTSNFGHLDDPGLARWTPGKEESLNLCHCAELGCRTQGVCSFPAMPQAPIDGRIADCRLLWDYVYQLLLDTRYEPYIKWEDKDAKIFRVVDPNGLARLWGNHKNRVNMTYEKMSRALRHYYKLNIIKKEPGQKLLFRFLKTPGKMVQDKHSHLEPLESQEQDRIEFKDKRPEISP
# Summary of the method: as §1
# ETV3 = target: T7, ETV3 (Homo sapiens, UniProt P41162-2 1-143)
# T7 sequence: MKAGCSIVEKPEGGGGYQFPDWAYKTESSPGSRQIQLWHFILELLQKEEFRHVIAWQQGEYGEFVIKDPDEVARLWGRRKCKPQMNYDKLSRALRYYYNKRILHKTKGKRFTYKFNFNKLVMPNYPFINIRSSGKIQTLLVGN
# Summary of the method: as §1
# ELK1 = target: T8, ELK1 (Homo sapiens, UniProt P19419 1-428)
# T8 sequence: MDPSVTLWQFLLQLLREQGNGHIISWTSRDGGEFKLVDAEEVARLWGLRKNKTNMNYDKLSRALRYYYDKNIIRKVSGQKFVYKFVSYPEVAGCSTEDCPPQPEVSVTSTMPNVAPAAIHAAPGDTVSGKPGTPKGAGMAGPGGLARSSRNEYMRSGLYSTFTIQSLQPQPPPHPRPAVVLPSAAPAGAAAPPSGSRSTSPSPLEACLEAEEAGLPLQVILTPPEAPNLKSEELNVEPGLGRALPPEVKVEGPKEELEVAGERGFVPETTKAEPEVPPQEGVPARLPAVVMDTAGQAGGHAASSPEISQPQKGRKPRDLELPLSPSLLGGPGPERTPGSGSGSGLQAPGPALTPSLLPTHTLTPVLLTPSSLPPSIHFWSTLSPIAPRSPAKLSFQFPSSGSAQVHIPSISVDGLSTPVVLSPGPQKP
# Summary of the method: as §1
# GABPA = target: T9, GABPA (Homo sapiens, UniProt Q06546 1-454)
# T9 sequence: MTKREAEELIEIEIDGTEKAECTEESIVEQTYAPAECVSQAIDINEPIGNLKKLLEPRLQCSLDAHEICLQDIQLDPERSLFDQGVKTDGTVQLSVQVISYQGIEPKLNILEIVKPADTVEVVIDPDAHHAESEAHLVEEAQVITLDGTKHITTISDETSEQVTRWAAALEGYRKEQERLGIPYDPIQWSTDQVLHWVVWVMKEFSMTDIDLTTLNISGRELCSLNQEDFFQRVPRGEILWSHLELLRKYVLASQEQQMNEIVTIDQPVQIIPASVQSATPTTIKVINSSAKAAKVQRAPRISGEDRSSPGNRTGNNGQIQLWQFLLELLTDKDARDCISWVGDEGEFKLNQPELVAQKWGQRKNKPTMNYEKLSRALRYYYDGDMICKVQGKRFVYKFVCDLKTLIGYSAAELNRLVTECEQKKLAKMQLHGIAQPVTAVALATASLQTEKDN
# Summary of the method: as §1
# ERF = target: T10, ERF (Homo sapiens, UniProt P50548 1-548)
# T10 sequence: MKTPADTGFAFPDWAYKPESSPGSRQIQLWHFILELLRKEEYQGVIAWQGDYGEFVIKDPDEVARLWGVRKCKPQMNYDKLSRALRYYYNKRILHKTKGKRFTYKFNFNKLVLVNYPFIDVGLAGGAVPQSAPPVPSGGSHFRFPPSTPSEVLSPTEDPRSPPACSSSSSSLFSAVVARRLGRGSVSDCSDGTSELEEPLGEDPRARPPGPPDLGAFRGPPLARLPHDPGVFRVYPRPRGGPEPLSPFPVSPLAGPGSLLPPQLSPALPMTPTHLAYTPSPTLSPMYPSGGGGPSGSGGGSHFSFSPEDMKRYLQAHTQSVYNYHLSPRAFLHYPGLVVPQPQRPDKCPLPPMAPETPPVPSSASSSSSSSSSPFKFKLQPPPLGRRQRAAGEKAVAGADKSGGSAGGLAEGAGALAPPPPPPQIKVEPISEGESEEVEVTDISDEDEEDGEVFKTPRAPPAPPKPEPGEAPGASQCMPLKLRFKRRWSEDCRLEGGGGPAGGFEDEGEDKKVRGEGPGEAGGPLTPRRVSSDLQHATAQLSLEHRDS
# Summary of the method: as §1
# ETV6 = ETV6 (Homo sapiens, UniProt P41212 1-452)
# ETV6, sequence (P41212 whole entry): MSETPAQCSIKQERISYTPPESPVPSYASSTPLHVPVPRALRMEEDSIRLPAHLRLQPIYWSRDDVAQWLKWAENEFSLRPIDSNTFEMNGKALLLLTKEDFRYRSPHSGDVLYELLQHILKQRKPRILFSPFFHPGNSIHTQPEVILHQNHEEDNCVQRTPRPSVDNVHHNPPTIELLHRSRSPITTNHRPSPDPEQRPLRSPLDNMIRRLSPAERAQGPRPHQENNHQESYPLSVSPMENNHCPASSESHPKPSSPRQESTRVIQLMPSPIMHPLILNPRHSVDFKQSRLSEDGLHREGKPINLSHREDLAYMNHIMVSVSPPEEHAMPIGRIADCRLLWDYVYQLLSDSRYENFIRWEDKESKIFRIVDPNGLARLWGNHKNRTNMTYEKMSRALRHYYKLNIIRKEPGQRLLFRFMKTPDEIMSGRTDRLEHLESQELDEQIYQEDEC
# Summary of the method: as §1
# ELF4, sequence (Q99607 whole entry, the tested form may be a part): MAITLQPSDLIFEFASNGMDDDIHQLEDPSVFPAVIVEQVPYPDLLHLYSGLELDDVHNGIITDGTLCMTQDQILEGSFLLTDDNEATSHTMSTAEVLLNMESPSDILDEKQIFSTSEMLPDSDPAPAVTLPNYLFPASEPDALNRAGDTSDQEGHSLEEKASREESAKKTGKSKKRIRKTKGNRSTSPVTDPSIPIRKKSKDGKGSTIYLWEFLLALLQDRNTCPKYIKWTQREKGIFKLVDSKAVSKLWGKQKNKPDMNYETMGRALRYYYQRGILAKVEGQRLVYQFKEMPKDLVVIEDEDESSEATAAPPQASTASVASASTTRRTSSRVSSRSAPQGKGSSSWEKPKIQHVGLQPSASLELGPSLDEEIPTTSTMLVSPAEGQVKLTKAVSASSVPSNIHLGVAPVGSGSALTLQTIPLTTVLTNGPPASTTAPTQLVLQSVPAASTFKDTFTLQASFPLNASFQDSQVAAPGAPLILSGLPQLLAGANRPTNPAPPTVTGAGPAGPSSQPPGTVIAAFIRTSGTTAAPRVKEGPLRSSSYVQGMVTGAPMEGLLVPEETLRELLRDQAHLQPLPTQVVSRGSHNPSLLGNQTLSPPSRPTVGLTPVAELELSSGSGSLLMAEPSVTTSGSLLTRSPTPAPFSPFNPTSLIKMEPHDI
sequence,measurement,setting,value
GACTAT,binding signal,ELF4,"1.01 fold enrichment (6-mer frequency, TF over GST control)"
same,binding signal,ELF3,"1.03 fold enrichment (6-mer frequency, TF over GST control)"
same,binding signal,CRX,"1.02 fold enrichment (6-mer frequency, TF over GST control)"
same,binding signal,ETV3L,"1.04 fold enrichment (6-mer frequency, TF over GST control)"
GAGCTC,binding signal,ELF4,"1.02 fold enrichment (6-mer frequency, TF over GST control)"
same,binding signal,ELK4,"1.04 fold enrichment (6-mer frequency, TF over GST control)"
same,binding signal,ETV1,"1.05 fold enrichment (6-mer frequency, TF over GST control)"
AACAGA,binding signal,EHF,"1.06 fold enrichment (6-mer frequency, TF over GST control)"
same,binding signal,ELF4,"1.02 fold enrichment (6-mer frequency, TF over GST control)"
same,binding signal,ELK4,"1.1 fold enrichment (6-mer frequency, TF over GST control)"
same,binding signal,ETV2,"1.01 fold enrichment (6-mer frequency, TF over GST control)"
same,binding signal,ETV7,"1.02 fold enrichment (6-mer frequency, TF over GST control)"
same,binding signal,ETV3,"1.01 fold enrichment (6-mer frequency, TF over GST control)"
GCAACA,binding signal,ELK1,"1.03 fold enrichment (6-mer frequency, TF over GST control)"
same,binding signal,GABPA,"1.08 fold enrichment (6-mer frequency, TF over GST control)"
same,binding signal,ELF4,"1.06 fold enrichment (6-mer frequency, TF over GST control)"
same,binding signal,ELK4,"1.08 fold enrichment (6-mer frequency, TF over GST control)"
same,binding signal,ETV2,"1.03 fold enrichment (6-mer frequency, TF over GST control)"
same,binding signal,ERF,"1.01 fold enrichment (6-mer frequency, TF over GST control)"
same,binding signal,ETV6,"1.03 fold enrichment (6-mer frequency, TF over GST control)"

# Reference: PMC7862700, “An all-to-all approach to the identification of sequence-specific readers for epigenetic DNA modifications on cytosine”
